Source: PubChem (National Center for Advancing Translational Sciences (NCATS))
L3MBTL1 inh = blocks human L3MBTL1 | Q9Y468 | AlphaScreen L3MBTL1–H3K9me1 peptide binding | Potency, µM (doses to about 57.1 µM), actives largely listed as inhibitors | 230,000 compounds, 0.66% hits; note: nearly all actives have a fitted effect of over 60% in size
Target sequence (Q9Y468 whole entry, looked up): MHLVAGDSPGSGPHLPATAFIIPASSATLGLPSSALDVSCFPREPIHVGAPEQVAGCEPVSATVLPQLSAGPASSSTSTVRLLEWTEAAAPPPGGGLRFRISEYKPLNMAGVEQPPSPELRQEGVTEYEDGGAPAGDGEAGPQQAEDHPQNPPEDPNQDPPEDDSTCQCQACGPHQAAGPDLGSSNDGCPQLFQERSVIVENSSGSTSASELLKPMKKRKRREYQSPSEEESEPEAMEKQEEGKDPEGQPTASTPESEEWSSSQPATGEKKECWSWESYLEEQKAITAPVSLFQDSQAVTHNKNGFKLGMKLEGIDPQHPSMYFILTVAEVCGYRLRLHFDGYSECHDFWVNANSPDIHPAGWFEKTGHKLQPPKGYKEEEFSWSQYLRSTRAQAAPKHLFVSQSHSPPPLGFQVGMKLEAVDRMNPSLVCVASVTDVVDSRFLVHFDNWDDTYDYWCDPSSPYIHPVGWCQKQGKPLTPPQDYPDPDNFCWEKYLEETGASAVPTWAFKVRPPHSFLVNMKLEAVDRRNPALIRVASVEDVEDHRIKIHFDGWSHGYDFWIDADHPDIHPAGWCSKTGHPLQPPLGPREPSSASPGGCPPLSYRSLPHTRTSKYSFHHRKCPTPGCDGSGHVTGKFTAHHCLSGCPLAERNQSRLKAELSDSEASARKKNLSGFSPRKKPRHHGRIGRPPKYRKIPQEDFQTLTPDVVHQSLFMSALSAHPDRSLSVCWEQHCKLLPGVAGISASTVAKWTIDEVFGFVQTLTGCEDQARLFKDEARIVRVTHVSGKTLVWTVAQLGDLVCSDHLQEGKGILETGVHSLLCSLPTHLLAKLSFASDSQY
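AlphaScreen proximity signal between nickel-chelate acceptor and streptavidin donor beads (final 10 ug/mL) reports binding of 50 nM L3MBTL1 to 75 nM biotin-H3 K9me1 peptide; complex incubated with compounds 30 min at room temperature; cefsulodin titration as control.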
Sfp inh = Sfp phosphopantetheinyl transferase inhibition; Potency, µM, usual class: inhibitors; AID 1490; 310,000 compounds, 3.5% hits; Biochemical Sfp PPTase activity, qHTS;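 note: the enzyme is Sfp with the accession as filed and its product quenches rhodamine fluorescence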
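Fluorescence-quenching assay: 15 nM Sfp-PPTase preincubated 15 min at room temperature with compound, then 5 uM rhodamine-CoA and 12.5 uM BHQ-2-labelled YbbR peptide added. Fluorescence (ex 525/em 598 nm) read at start and after 30 min; difference gives rate.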
HP1b binding inh = blocks HP1-beta chromodomain binding to methylated histone tails; P83916; AlphaScreen HP1-beta / biotin-H3K9me3 peptide binding; Potency, µM (titrated, usually from 114 µM), most hits filed as inhibitors; 390,000 compounds, 0.56% hits; note: nearly all actives have a fitted effect of over 70% in size
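Compound inhibition of the preformed complex between 50 nM HP1-beta and 50 nM biotinylated H3K9me3 peptide was read by AlphaScreen. Buffer was PBS pH 7.4 with 0.01% Tween-20. Incubations ran 30 min at room temperature, with 10 ug/mL donor/acceptor beads.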
JMJD2A Tudor inh = blocks the human JMJD2A Tudor domain; 390,000 compounds, 4.4% hits; AlphaScreen JMJD2A-Tudor / H3K4me3 peptide binding; Potency, µM (series often up to 114 µM), actives largely listed as inhibitors; O75164; note: nearly all actives have a fitted effect of over 50% in size
G9a inh = G9a (human) methyltransferase inhibition | G9a H3K9 monomethylation, AlphaScreen, 2 h | 350,000 compounds, 8.8% hits | Potency, µM (titrated, usually from 102 µM), hits mostly inhibitors; note: nearly all actives have a fitted effect of over 75% in size
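G9a (20 nM) preincubated 15 min RT with compounds, then 500 nM biotinylated H3K9 peptide and 20 uM SAM added; 2 h RT reaction. Monomethyl-H3K9 product detected by AlphaScreen with anti-H3K9me1 antibody, streptavidin donor and anti-rabbit IgG acceptor beads.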
BAZ2B block = BAZ2B (human) inhibition | AlphaScreen BAZ2B-H3K14Ac peptide displacement | Potency, µM (series often up to 114 µM), usual class: inhibitors | 360,000 compounds, 4.4% hits; note: nearly all actives have a fitted effect of over 60% in size
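Protein-peptide AlphaScreen: BAZ2B 50 nM, b-H3K14Ac 50 nM, 1x PBS pH 7.4 + 0.01% Tween-20. Preincubation 30 min RT; cpd 30 min RT (top 110 uM); beads 20 min RT, light-protected.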
Hits are given with their value; ! = not active in a repeat; [ ] = another dose, or the depositor's remark. This is a sample that favours compounds with a hit; in the whole collection about 12% have one here. Calls come from the whole dose curve; as a rule, active = well fitted curve in the direction sought with a large enough effect; inconclusive = small, poorly fitted or top-dose-only effect, or another doubt; inactive = no such curve, though single readings can be large; an effect the other way counts as inactive or inconclusive.

How did COc1cc(/C=C(\C#N)c2nc3ccccc3n2C)cc(OC)c1O do in these assays?
L3MBTL1 inh: inactive; Sfp inh: inactive; HP1b binding inh: inactive; JMJD2A Tudor inh: inactive; G9a inh: 22.4µM; BAZ2B block: inactive

How did N#CC1=C(N)Oc2cc(O)c(Cl)cc2C1c1ccccc1F (stereo not drawn) do in these assays?
Sfp inh: inactive; HP1b binding inh: inactive; JMJD2A Tudor inh: inactive; G9a inh: 50.1µM; BAZ2B block: inactive

What do the screens show for `Cc1ccc(C)c(CN2C(=O)C3CCCN3c3ccc(C#N)cc32)c1` (stereo not drawn)?
L3MBTL1 inh: inactive; Sfp inh: inactive; HP1b binding inh: inactive; JMJD2A Tudor inh: inactive; G9a inh: inconclusive; BAZ2B block: inactive

Results for CC1(C)CCCN(C(=O)c2coc(=O)c(Br)c2)C1 ?
L3MBTL1 inh: 6.3µM; Sfp inh: inactive; HP1b binding inh: inactive; JMJD2A Tudor inh: 18µM; BAZ2B block: 20µM

Results for Cc1ccc(Sc2c(C)nn(C(C)(C)C)c2OC(=O)C(C)(C)C)cc1 ?
HP1b binding inh: inactive; JMJD2A Tudor inh: inactive; G9a inh: inactive; BAZ2B block: inactive

How did CCOC(=O)C1=CN(CC2CCCO2)C=C(C(=O)OCC)C1c1ccccc1C(F)(F)F (stereo not drawn) do in these assays?
L3MBTL1 inh: inactive; Sfp inh: 39.8µM; HP1b binding inh: inactive; JMJD2A Tudor inh: inactive; G9a inh: inactive; BAZ2B block: inactive

How did COc1ccccc1/C=C/C(=O)Nc1nc(N)n(-c2ccccc2)n1 do in these assays?
L3MBTL1 inh: inactive; Sfp inh: inactive; HP1b binding inh: inactive; JMJD2A Tudor inh: inactive; G9a inh: inactive; BAZ2B block: 56µM

What do the screens show for `CN(Cc1ccccc1)c1oc(COc2ccccc2F)nc1C#N`?
Sfp inh: inconclusive; HP1b binding inh: inactive; JMJD2A Tudor inh: inconclusive; G9a inh: 28µM; BAZ2B block: 28µM

What do the screens show for `O=C1CSC(=S)N1/N=C/c1ccc2c(c1)OCCO2`?
Sfp inh: inactive; HP1b binding inh: inactive; JMJD2A Tudor inh: inconclusive; G9a inh: inconclusive; BAZ2B block: inconclusive

Results for CC(C)c1ccc(OCC(O)CN2CCN(c3ccc(F)cc3)CC2)cc1 (stereo not drawn) ?
HP1b binding inh: inactive; JMJD2A Tudor inh: 79µM; G9a inh: 10µM; BAZ2B block: inactive

How did CC1(C)CC(=O)C(CC(=O)NC(=O)NCc2ccccc2)=C(O)C1 do in these assays?
L3MBTL1 inh: inactive[11.4 µM]; Sfp inh: inactive; HP1b binding inh: inactive; JMJD2A Tudor inh: inactive; G9a inh: inactive; BAZ2B block: inactive

Results for CNC(=O)c1cc(Cl)c(OC)c(OC)c1 ?
L3MBTL1 inh: inactive; Sfp inh: 45µM; HP1b binding inh: inconclusive; JMJD2A Tudor inh: inactive; G9a inh: 7.9µM; BAZ2B block: inactive

What do the screens show for `O=C(Nc1ccccc1)c1ccc(Nc2c([N+](=O)[O-])cc([N+](=O)[O-])c3ccccc23)cc1`?
L3MBTL1 inh: inactive; Sfp inh: inactive; HP1b binding inh: inactive; JMJD2A Tudor inh: inactive; G9a inh: inactive; BAZ2B block: inconclusive

How did CCS(=O)(=O)N1CCc2cc(C(=O)Nc3ccc(Br)cc3F)ccc21 do in these assays?
HP1b binding inh: inactive; JMJD2A Tudor inh: inconclusive; G9a inh: inactive; BAZ2B block: inconclusive

How did O=C(N/N=C/c1ccc(O)c([N+](=O)[O-])c1)c1ccncc1 do in these assays?
Sfp inh: inconclusive; HP1b binding inh: inactive; JMJD2A Tudor inh: inactive; BAZ2B block: inactive

What do the screens show for `Cc1noc(C)c1C(=O)N1CCC[C@@]2(CCN(c3ccccc3)C2)C1`?
Sfp inh: inactive; G9a inh: inactive[12.7 µM]

Results for COCCNC(=O)CCn1c(=O)c2cc(OC)c(OC)cc2n(CC(=O)Nc2ccccc2C)c1=O ?
HP1b binding inh: inactive; JMJD2A Tudor inh: inactive; G9a inh: inactive; BAZ2B block: inactive

Results for COC(=O)c1c(NC(=O)c2cccc(N3C(=O)CCC3=O)c2)sc2c1CCN(C(C)=O)C2 ?
Sfp inh: inactive; HP1b binding inh: inactive; JMJD2A Tudor inh: inactive; G9a inh: 79.4µM; BAZ2B block: inactive

How did CCOc1ccc(C2=CC(c3cc(Br)ccc3F)n3ncnc3N2)cc1Cl (stereo not drawn) do in these assays?
HP1b binding inh: inactive; JMJD2A Tudor inh: inactive; G9a inh: inactive; BAZ2B block: inactive

How did Cc1cc(=O)[nH]c(-n2ncc(C#N)c2N)n1 do in these assays?
L3MBTL1 inh: inactive; Sfp inh: 56µM; HP1b binding inh: inactive; JMJD2A Tudor inh: 1.6µM; G9a inh: 2.8µM

Results for O=c1cc(-c2ccccc2Cl)oc2ccc([N+](=O)[O-])c(O)c12 ?
L3MBTL1 inh: inactive; Sfp inh: inactive; HP1b binding inh: inactive; JMJD2A Tudor inh: inactive; G9a inh: 50µM!; BAZ2B block: inconclusive

What do the screens show for `O=C(COC(=O)c1ccc([N+](=O)[O-])s1)NC(=O)NCc1ccccc1`?
L3MBTL1 inh: 11µM; Sfp inh: inactive; HP1b binding inh: inactive; JMJD2A Tudor inh: inactive; G9a inh: inactive; BAZ2B block: inactive

Results for CC(=O)Nc1ccc(NC(=O)C(C)OC(=O)C2(c3ccc(F)cc3)CCCC2)cc1 (stereo not drawn) ?
Sfp inh: inactive; HP1b binding inh: inactive; JMJD2A Tudor inh: inactive; G9a inh: inactive; BAZ2B block: inactive
